AF4-AF9 inh: MLL-AF4/AF9 protein interaction inhibition; AlphaScreen, biotin-AF4 peptide binding to FLAG-AF9; inhibition, % at 10 µM; 350,000 compounds, 0.47% hits; AID 651704;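 active means every replicate reaching a set inhibition limit, whatever the replicate mean, cut at about 25% in these data; inconclusive means mean inhibition reaches that limit but some replicates miss it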;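 further: 0% = plate neutral control median and 100% = total signal loss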
RAD52 inh: inhibitors of human RAD52 DNA annealing | P43351 | recombinant RAD52 DNA annealing, FRET fluorescence | inhibition, % at 18.7 µM | 360,000 compounds, 0.46% hits | AID 651710;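 active means every replicate showing at least 50% inhibition; inconclusive means mean inhibition at least 50% but not in every replicate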
miR-122 sensor: inhibitors of miR-122 in Huh7 cells; activation (reporter increase), % at 12.5 µM; Huh7 miR-122 Renilla luciferase sensor, 48 h; neutral wells = 0, positive control = 100; 340,000 compounds, 0.3% hits;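 active means mean replicate activation score at least 90 and every replicate individually at or above 90; inconclusive means only one of the two criteria met; inactive means neither criterion met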;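 further: higher luciferase means less miR-122 activity so hits act as miR-122 inhibitors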
Casp6 inh: blocks human caspase-6 cleavage activity. P55212. purified caspase-6, Z-VEID-R110 cleavage fluorescence. inhibition, % at 12.5 µM. 350,000 compounds, 0.53% hits. AID 686996;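 active means mean inhibition across replicates at least about 35%, with every replicate also reaching that limit, limit read from the data; inconclusive means only one of the two criteria met; inactive means neither criterion met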;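 further: 0% = median of neutral control wells and 100% = no fluorescence left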
NSD2 inh: inhibitors of human histone methyltransferase NSD2; NSD2 peptide methylation, AlphaScreen, 120 min; 310,000 compounds, 0.54% hits; inhibition, % at 12.5 µM; AID 743445; O96028; in the data active means inhibition above about 50%
RAD52 DNA ctr: DNA binding artifact in RAD52 counter-screen | shares compounds with RAD52 inh | AC50, µM | Salmon sperm DNA/acridine orange FP displacement | 1,000 compounds, 8% hits;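 active means fitted half-maximal concentration for signal loss at or below twice the highest dose tested, in every separate run, actives reach about 64 µM in these data; inconclusive means runs disagree, or flat partial signal loss, or poor fit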
* = called active by the depositor; i = inactive; ? = inconclusive; nt = no result given; ! = not active in a repeat; [ ] = dose if it differs, or a comment. Rows were chosen to be rich in hits. Some 1.5% of all compounds tested hit in one or more screens of this group.

SMILES	AF4-AF9 inh	RAD52 inh	miR-122 sensor	Casp6 inh	NSD2 inh	RAD52 DNA ctr
C[C@@H]1CCCCO[C@@H](CN(C)C)[C@H](C)CN([C@H](C)CO)C(=O)c2cc(NS(=O)(=O)c3cn(C)cn3)ccc2O1	-2	-41	0[16.7 µM]	-3	nt	nt
OC[C@@H]1CN(Cc2ccc3c(c2)OCO3)C[C@H](n2cnc3c(N4CCCC4)ncnc32)O1	-3	86*	-1	-4	0	i
COc1ccc(NC(=O)CN2CCCC2)cc1	2	-8	5	5	-3	nt
CCCn1c2ccc(C)cc2c2nnc(SCCN3CCOCC3)nc21	2	19	-1	-3	-1	nt
Cc1ccc(-c2[nH]c3cc(C(=O)NCCCn4ccnc4)ccc3c(=O)c2O)cc1	57*	80*	-3	4	nt	i
CNC[C@@H]1OCCCC[C@@H](C)Oc2ccc(N(C)C)cc2C(=O)N([C@H](C)CO)C[C@H]1C	5	-301	-7[16.7 µM]	0	nt	nt
CCN(CC)CCOC(=O)c1ccc(NC(=O)/C=C/c2cccs2)cc1	9	58*	nt	-10	7	i
C[C@@H]1CCCCO[C@@H](CN(C)C(=O)Nc2ccccc2)[C@@H](C)CN([C@@H](C)CO)C(=O)c2cc(NS(=O)(=O)c3ccccc3)ccc2O1	-11	-18	nt	3	nt	nt
CCCCCc1cc(=O)oc2c(C(CCN(CC)CC)c3ccc(N(C)C)cc3)c(OC)cc(OC)c12 (configuration not stated)	52*	60*	-11	-2	nt	i
C[C@@H]1CN([C@@H](C)CO)C(=O)c2cc(C#CCN(C)C)cnc2O[C@H]1CN(C)Cc1ccccc1F	9	3	0[16.7 µM]	5	nt	nt
CCN(CC)CCNC(=O)CCc1c(C)nc2c(c(C)nn2-c2ccc(C)c(C)c2)c1C	7	6	-5	-24	11	i
COc1cc2[nH]c3c(Cl)ncnc3c2cc1OC	nt	nt	-6	nt	-1	nt
CC(=O)c1c(NCCc2ccccc2)nc(=S)n(-c2ccccc2)c1C	3	58*	nt	-2	44	i
O=c1oc2cc(O)c(Cl)cc2c2ccccc12	nt	nt	2	nt	-1	nt
O=C(Nc1cccc(F)c1)N[C@@H]1CC[C@H](CCNS(=O)(=O)c2cccc(Cl)c2)O[C@@H]1CO	1	-18	nt	-7	nt	nt
Cc1ccc2sc(N(CCCN(C)C)C(=O)c3ccc(S(=O)(=O)N(C)C4CCCCC4)cc3)nc2c1C	12	61*	15	-10	1	i
COc1ccc(N)cc1NC(=O)CN1CCCC1	16	79*	-5	-45	4	i
C=CCNS(=O)(=O)c1cc(S(=O)(=O)NCC=C)c(OC)cc1OC	0	-2	nt	-4	0	nt
CCc1c(C2CC2)ncn1Cc1cccc(-c2ccccc2)c1	21	78*	nt	-26	nt	i
Cc1ccc(S(=O)(=O)N(C)C[C@@H]2OCCCC[C@@H](C)Oc3ccc(NC(=O)CCCN(C)C)cc3C(=O)N([C@@H](C)CO)C[C@@H]2C)cc1	1	25	0[16.7 µM]	-3	nt	nt
CCC(=O)N1C[C@@H](C)[C@@H](OC)CN(C)C(=O)c2cc(NC(=O)C3CC3)ccc2OC[C@@H]1C	0	-3	-5[16.7 µM]	1	nt	nt
Cc1ccc2nc(N(CCCN(C)C)C(=O)c3ccc(S(=O)(=O)N4CCc5ccccc5C4)cc3)sc2c1	5	74*	-14	11	1	i
CCOC(=O)c1c(S(=O)(=O)NCc2cccs2)c(C)n(C)c1C	2	0	21	3	-1	nt
COc1ccc(N2CCc3c(C)nc4c(OC)cccc4c32)cc1	1	52*	nt	4	nt	i
COc1cc(/C=C2\SC(=O)N(CCN)C2=O)ccc1OS(=O)(=O)c1cc(C)ccc1C	11	84*	nt	15	7	i
SMILES	AF4-AF9 inh	RAD52 inh	miR-122 sensor	Casp6 inh	NSD2 inh	RAD52 DNA ctr
Cc1ccc(S(=O)(=O)N[C@H]2CC[C@@H](CC(=O)NCc3ccc(Cl)c(Cl)c3)O[C@@H]2CO)cc1	1	-2	nt	2	nt	nt
CN(C)c1ccc(C(CNC(=O)c2ccc(Br)o2)N2CCCC2)cc1 (configuration not stated)	nt	nt	nt	nt	6	nt
Oc1c(CN2CCCCC2)ccc2cccnc12	14	63*	nt	69*	nt	i
O=C(NCC1CCCO1)C(c1cccs1)N(Cc1ccccc1)C(=O)c1ccc(-c2ccccc2)[nH]1 (configuration not stated)	nt	nt	nt	nt	-2	nt
O=C(Nc1nc2c(F)cccc2s1)c1cccs1	nt	nt	nt	nt	-15	nt
O=C(CC(C(=O)O)c1cccc(Br)c1)c1ccc(Cl)cc1 (configuration not stated)	0	108*	-2	-3	-3	i
CCN1CCN(Cc2ccc(NC(=O)c3ccc(C)c(NC(=O)C(=O)c4c[nH]c5ccccc45)c3)cc2C(F)(F)F)CC1	15	99*!	-27	-9	nt	i
COc1ccccc1NC(=S)NC12CN3CN(CN(C3)C1)C2	12	79*	-1	-62	12	i
Fc1ccc(F)c(CN2[C@@H]3CNC[C@H]2C3c2ccc(-c3ccccc3)cc2)c1 (some centres not stated)	3	18	nt	-4	nt	nt
COc1cccc(C(=O)OCC(=O)NC23CC4CC(CC(C4)C2)C3)c1	-1	-8	-5	-1	-3	nt
O=C(NCCCN1CCOCC1)c1ccc2nc(-c3ccc(F)cc3)c(-c3ccc(F)cc3)nc2c1	nt	nt	nt	nt	4	nt
Nc1nc(O)c(N=Nc2ccc(S(N)(=O)=O)cc2)c(=O)[nH]1	3	-5	nt	6	nt	nt
CC(=O)Nc1cccc(N/C(N)=N/c2nc(C)cc(C)n2)c1	0	57*	nt	3	-4	i
COc1ccc(C(=O)/C=C/c2ccccc2)c(OC)c1	4	-19	11	-1	nt	nt
O=C(C[C@@H]1C[C@H]2c3cc(NC(=O)Nc4ccc(F)cc4)ccc3O[C@H]2[C@@H](CO)O1)NC1CCCC1	0	-2	4[16.7 µM]	0	nt	nt
COc1ccc(-c2nc(CN3CCN(c4cc(C)nc(C)c4)CC3)c(C)o2)c2ccccc12	26*	82*	-16	-32	5	i
Cc1cccn2c(=O)c3cc(C(=O)NCCN4CCOCC4)c(=N)n(CCCN4CCOCC4)c3nc12	-2	78*	-12	-32	3	i
O=C(C[n+]1ccc2ccccc2c1)c1ccc2ccc3ccccc3c2c1	15	90*	nt	-3	4	i
COc1ccc2c(c1)OC[C@H]1[C@H]2N2C(=O)c3ccccc3NC(=O)[C@@]2(C)[C@H]1c1ccccc1	-1	-8	nt	6	nt	nt
C[C@@H]1CN([C@H](C)CO)C(=O)c2cccc(NS(=O)(=O)c3cccs3)c2O[C@@H]1CN(C)Cc1ccc(-c2ccccc2)cc1	1	-4	0[16.7 µM]	4	nt	nt
